# Reference: PubChem BioAssay (EPA / NIEHS)
# Inconclusive results are not listed. The source made the active and inactive calls. The calls were made as follows: active = hit-call score of the fitted dose curve at least 0.9, where 1 is the maximum; inconclusive = response in the unintended direction; inactive = score below 0.9.
# Key:
# [1] = target: human Protein Tyrosine Phosphatase Non-receptor Type 2 (PTPN2), PTPN2 (gene 5771) (UniProt P17706); experiment: NVS_ENZ_hPTPN2: NovaScreen (NVS) Enzymatic Assay for human Protein Tyrosine Phosphatase Non-receptor Type 2 (PTPN2) (AID 2283207)
# How it was run: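 Activity measured as fluorescence after mobility-shift separation of substrate and product, 1 h after compound. Duplicate single-point 25 uM primary testing, concentration series for actives; inhibition scored as signal loss relative to DMSO baseline.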
# [2] = target: human Protein Tyrosine Phosphatase Non-receptor Type 4 (PTPN4), PTPN4 (gene 5775) (UniProt P29074); experiment: NVS_ENZ_hPTPN4: NovaScreen (NVS) Enzymatic Assay for human Protein Tyrosine Phosphatase Non-receptor Type 4 (PTPN4) (AID 2283208)
# How it was run: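 Screened in duplicate at 25 uM, with hits then titrated to a top concentration of 50 uM. Recombinant Sf9-derived PTPN4 turnover was read by fluorescence with electrophoretic separation, 1.33 h after compound addition. DMSO served as baseline.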
# [3] = target: human Protein Tyrosine Phosphatase Non-receptor Type 9 (PTPN9), PTPN9 (gene 5780) (UniProt P43378); experiment: NVS_ENZ_hPTPN9: NovaScreen (NVS) Enzymatic Assay for human Protein Tyrosine Phosphatase Non-receptor Type 9 (PTPN9) (AID 2283209)
# How it was run: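 Sf9-expressed enzyme in a cell-free assay, fluorescence read 1.33 h after dosing with mobility-shift separation of substrate and product. Tested at 25 uM in duplicate, then up to 50 uM; signal loss versus DMSO.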
# [4] = target: human Protein Tyrosine Phosphatase Receptor Type B (PTPRB), PTPRB (gene 5787) (UniProt P23467); experiment: NVS_ENZ_hPTPRB: NovaScreen (NVS) Enzymatic Assay for human Protein Tyrosine Phosphatase Receptor Type B (PTPRB) (AID 2283211)
# Protocol: NVS_ENZ_hPTPRB is a biochemical, single-readout assay that uses extracted gene-proteins in a cell-free assay. Measurements were taken 1 hour after chemical dosing in a 384-well plate.NVS_ENZ_hPTPRB is one of one assay component(s) measured or calculated from the NVS_ENZ_hPTPRB assay. It is designed to make measurements of enzyme activity, a form of enzyme reporter, as detected with fluorescence intensity signals by Fluorescence and electrophoretic mobility shift technology.Data from the assay component NVS_ENZ_hPTPRB was analyzed into 1 assay endpoint. This assay endpoint, NVS_ENZ_hPTPRB, was analyzed in the positive analysis fitting direction relative to DMSO as the negative control and baseline of activity. Using a type of enzyme reporter, loss-of-signal activity can be used to understand changes in the enzymatic activity as they relate to the gene PTPRB. Furthermore, this assay endpoint can be referred to as a primary readout, because this assay has produced multiple assay endpoints where this one serves a enzymatic activity function. To generalize the intended target to other relatable targets, this assay endpoint is annotated to the phosphatase intended target family, where the subfamily is receptor tyrosine phosphatase.
# Binding assays used specific radioligands (tritiated, iodinated) with non-radioactive competitive displacement ligands in agonist or antagonist protocols (as indicated) and various reference compounds and inhibitors to titrate specific binding to receptors and transporters. Most enzyme assays (CYPs, kinases, phosphatases, proteases, HDACs) used recombinant protein and specific substrates (fluorescence mostly, some colorimetric and radioactive) and inhibitors, followed by a biochemical separation of substrate and product. All assays for the biochemical HTS were initially run in duplicate at a single concentration (10 uM for CYP450 assays and 25 uM for all others). […] Each assay was run with positive and negative controls, and concurrent controls on every plate. The follow-up (secondary) screen tested active chemical-pairs in concentration series, as well as a few additional assays not tested in the primary screen, some selected negative inactives, and several cases re-run in the concentration series for confirmatory purposes.
# [5] = target: human Rho Associated Coiled-coil Containing Protein Kinase 1 (ROCK1), ROCK1 (gene 6093) (UniProt Q13464); experiment: NVS_ENZ_hROCK1: NovaScreen (NVS) Enzymatic Assay for human Rho Associated Coiled-coil Containing Protein Kinase 1 (ROCK1) (AID 2283214)
# How it was run: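 Compounds first run in duplicate at 25 uM against recombinant human ROCK1, then followed in concentration series. Kinase activity was read 1 h post-dosing by fluorescence with mobility-shift separation, as signal loss relative to DMSO.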
# [6] = target: human Protein Tyrosine Phosphatase Receptor Type F (PTPRF), PTPRF (gene 5792) (UniProt P10586); experiment: NVS_ENZ_hPTPRF: NovaScreen (NVS) Enzymatic Assay for human Protein Tyrosine Phosphatase Receptor Type F (PTPRF) (AID 2283213)
# How it was run: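 Cell-free fluorescence enzyme assay with recombinant protein and substrate; product separated by electrophoretic mobility shift. Read 1 h after dosing, single 25 uM duplicate screen, then concentration-response up to 50 uM; loss of signal vs DMSO.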
# [7] = target: Tyrosine-protein phosphatase non-receptor type 14 (Homo sapiens) (UniProt Q15678); experiment: NVS_ENZ_hPTPN14: NovaScreen (NVS) Enzymatic Assay for human Protein Tyrosine Phosphatase Non-receptor Type 14 (PTPN14) (AID 2283206)
# Protocol: (§1) NVS_ENZ_hPTPN14 is a biochemical, single-readout assay that uses extracted gene-proteins in a cell-free assay. Measurements were taken 0.5 hour after chemical dosing in a 384-well plate.NVS_ENZ_hPTPN14 is one of one assay component(s) measured or calculated from the NVS_ENZ_hPTPN14 assay. It is designed to make measurements of enzyme activity, a form of enzyme reporter, as detected with fluorescence intensity signals by Fluorescence and electrophoretic mobility shift technology.Data from the assay component NVS_ENZ_hPTPN14 was analyzed into 1 assay endpoint. This assay endpoint, NVS_ENZ_hPTPN14, was analyzed in the positive analysis fitting direction relative to DMSO as the negative control and baseline of activity. Using a type of enzyme reporter, loss-of-signal activity can be used to understand changes in the enzymatic activity as they relate to the gene PTPN14. Furthermore, this assay endpoint can be referred to as a primary readout, because this assay has produced multiple assay endpoints where this one serves a enzymatic activity function. To generalize the intended target to other relatable targets, this assay endpoint is annotated to the phosphatase intended target family, where the subfamily is non-receptor tyrosine phosphatase.
# Binding assays used specific radioligands (tritiated, iodinated) with non-radioactive competitive displacement ligands in agonist or antagonist protocols (as indicated) and various reference compounds and inhibitors to titrate specific binding to receptors and transporters. Most enzyme assays (CYPs, kinases, phosphatases, proteases, HDACs) used recombinant protein and specific substrates (fluorescence mostly, some colorimetric and radioactive) and inhibitors, followed by a biochemical separation of substrate and product. All assays for the biochemical HTS were initially run in duplicate at a single concentration (10 uM for CYP450 assays and 25 uM for all others). Assay-chemical combinations meeting a pre-defined threshold (e.g., 30% inhibition and other criteria defined below) were then run in singleton concentration-response format with maximum concentration of 20 uM for CYPs and 50 uM for all others. Each assay was run with positive and negative controls, and concurrent controls on every plate. The follow-up (secondary) screen tested active chemical-pairs in concentration series, as well as a few additional assays not tested in the primary screen, some selected negative inactives, and several cases re-run in the concentration series for confirmatory purposes.
# [8] = target: human Protein Tyrosine Phosphatase Non-receptor Type 6 (PTPN6), PTPN6 (gene 5777) (UniProt P29350); experiment: NVS_ENZ_hPTPN6: NovaScreen (NVS) Enzymatic Assay for human Protein Tyrosine Phosphatase Non-receptor Type 6 (PTPN6) (AID 2283210)
# How it was run: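 Recombinant human PTPN6 from SF9 cells, enzyme activity followed by fluorescence after mobility-shift separation of substrate and product at 1.33 h. Chemicals first tested at a single 25 uM in duplicate, then confirmed across concentration series; loss of signal relative to DMSO.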
# [9] = target: Tyrosine-protein phosphatase non-receptor type 13 (Homo sapiens) (UniProt Q12923); experiment: NVS_ENZ_hPTPN13: NovaScreen (NVS) Enzymatic Assay for human Protein Tyrosine Phosphatase Non-receptor Type 13 (PTPN13) (AID 2283205)
# How it was run: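 Screened first at a single 25 uM in duplicate; compounds passing the threshold (e.g. 30% inhibition) were rerun in concentration series, top 50 uM. Recombinant enzyme, fluorescent substrate, mobility-shift separation, 0.5 h read. Data fitted as inhibition relative to DMSO.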
# [10] = target: Tyrosine-protein phosphatase non-receptor type 12 (Homo sapiens) (UniProt Q05209); experiment: NVS_ENZ_hPTPN12: NovaScreen (NVS) Enzymatic Assay for human Protein Tyrosine Phosphatase Non-receptor Type 12 (PTPN12) (AID 2283204)
# Protocol: as §1, with “NVS_ENZ_hPTPN12” for “NVS_ENZ_hPTPN14”, “1.33 hours” for “0.5 hour”, “plate.NVS_ENZ_hPTPN12” for “plate.NVS_ENZ_hPTPN14”, “NVS_ENZ_hPTPN12,” for “NVS_ENZ_hPTPN14,”, “PTPN12.” for “PTPN14.”, “phosphatase. […]” for “phosphatase.”
# human Protein Tyrosine Phosphatase Non-receptor Type 6 (PTPN6), PTPN6 (gene 5777), sequence (P29350 whole entry, looked up): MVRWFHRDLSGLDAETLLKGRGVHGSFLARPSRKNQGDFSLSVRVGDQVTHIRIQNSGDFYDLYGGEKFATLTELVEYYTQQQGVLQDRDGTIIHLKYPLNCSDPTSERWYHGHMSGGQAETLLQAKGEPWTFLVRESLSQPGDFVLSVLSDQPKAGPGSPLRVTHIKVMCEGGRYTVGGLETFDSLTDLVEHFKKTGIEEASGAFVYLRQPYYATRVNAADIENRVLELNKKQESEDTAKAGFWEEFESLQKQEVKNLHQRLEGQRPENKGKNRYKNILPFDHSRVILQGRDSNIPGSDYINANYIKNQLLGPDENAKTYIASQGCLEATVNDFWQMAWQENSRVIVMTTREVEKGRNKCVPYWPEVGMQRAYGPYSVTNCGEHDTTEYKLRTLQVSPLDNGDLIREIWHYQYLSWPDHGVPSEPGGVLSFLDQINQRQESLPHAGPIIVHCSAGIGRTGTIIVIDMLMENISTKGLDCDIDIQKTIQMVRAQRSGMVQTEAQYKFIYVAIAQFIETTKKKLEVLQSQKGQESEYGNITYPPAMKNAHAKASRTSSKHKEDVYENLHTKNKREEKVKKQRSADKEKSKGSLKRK
# human Protein Tyrosine Phosphatase Non-receptor Type 2 (PTPN2), PTPN2 (gene 5771), sequence (P17706 whole entry, looked up): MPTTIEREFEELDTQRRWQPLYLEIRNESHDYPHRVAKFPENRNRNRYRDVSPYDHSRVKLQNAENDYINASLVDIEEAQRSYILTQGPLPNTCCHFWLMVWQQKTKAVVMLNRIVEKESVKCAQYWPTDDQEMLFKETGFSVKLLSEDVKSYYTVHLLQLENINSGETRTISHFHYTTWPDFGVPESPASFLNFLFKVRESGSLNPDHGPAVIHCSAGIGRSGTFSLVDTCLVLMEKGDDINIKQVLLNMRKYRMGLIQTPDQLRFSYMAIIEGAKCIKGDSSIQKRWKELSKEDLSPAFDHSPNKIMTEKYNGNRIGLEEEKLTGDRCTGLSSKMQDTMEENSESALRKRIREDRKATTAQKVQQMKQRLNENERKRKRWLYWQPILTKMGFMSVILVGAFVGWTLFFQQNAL
# human Protein Tyrosine Phosphatase Receptor Type B (PTPRB), PTPRB (gene 5787), sequence (P23467 whole entry, looked up): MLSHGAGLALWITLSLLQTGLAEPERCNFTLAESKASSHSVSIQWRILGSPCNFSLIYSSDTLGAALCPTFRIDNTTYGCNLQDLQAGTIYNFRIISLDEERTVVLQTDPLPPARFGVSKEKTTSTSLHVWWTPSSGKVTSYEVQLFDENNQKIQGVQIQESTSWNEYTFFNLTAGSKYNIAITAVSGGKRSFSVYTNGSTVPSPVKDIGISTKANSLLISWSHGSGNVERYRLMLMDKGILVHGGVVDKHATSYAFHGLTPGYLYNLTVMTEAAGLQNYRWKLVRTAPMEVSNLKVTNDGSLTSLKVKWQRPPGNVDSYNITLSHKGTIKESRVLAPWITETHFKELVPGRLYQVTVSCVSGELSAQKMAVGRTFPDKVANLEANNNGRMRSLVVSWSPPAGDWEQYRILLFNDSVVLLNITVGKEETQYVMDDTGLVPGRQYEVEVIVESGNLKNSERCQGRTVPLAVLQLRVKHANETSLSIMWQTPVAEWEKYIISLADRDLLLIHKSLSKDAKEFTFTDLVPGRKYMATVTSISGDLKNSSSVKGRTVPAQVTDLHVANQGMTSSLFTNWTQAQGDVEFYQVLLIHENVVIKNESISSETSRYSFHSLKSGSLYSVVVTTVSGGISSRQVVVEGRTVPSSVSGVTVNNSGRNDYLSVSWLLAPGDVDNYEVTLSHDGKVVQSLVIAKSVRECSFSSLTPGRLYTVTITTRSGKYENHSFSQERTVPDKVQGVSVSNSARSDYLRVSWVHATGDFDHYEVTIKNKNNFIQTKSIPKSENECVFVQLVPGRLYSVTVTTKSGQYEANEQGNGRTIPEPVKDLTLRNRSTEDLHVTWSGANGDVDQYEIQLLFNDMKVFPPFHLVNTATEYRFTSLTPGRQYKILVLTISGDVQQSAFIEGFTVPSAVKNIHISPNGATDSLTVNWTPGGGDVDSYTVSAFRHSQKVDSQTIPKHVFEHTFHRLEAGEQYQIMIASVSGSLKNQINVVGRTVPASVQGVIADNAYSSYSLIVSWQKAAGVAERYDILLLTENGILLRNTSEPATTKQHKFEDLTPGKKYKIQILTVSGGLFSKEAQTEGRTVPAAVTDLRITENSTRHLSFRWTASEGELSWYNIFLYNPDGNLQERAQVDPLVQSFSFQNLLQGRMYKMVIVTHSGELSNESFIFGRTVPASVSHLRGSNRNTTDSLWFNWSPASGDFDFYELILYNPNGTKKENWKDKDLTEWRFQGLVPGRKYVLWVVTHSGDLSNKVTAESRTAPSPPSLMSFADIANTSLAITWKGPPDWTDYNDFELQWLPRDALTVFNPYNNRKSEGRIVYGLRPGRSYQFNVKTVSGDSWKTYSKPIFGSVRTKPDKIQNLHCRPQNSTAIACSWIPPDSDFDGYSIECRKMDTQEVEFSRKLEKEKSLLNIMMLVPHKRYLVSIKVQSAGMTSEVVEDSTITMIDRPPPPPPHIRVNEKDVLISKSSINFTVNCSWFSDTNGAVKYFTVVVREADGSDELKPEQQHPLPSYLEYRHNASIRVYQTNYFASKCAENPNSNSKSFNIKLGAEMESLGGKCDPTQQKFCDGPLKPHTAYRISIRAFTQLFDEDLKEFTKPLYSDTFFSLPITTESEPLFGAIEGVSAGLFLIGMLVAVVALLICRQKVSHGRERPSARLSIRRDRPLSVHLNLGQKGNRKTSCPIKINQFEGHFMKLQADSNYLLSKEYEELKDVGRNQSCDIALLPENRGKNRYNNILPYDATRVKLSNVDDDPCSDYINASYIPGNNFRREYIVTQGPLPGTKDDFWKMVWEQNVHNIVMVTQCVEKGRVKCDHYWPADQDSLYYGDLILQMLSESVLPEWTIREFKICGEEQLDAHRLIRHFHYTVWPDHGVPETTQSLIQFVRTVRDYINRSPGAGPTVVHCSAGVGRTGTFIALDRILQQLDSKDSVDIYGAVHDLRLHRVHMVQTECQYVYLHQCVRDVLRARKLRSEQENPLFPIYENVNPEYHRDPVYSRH
# Tyrosine-protein phosphatase non-receptor type 14 (Homo sapiens), sequence (Q15678 whole entry, looked up): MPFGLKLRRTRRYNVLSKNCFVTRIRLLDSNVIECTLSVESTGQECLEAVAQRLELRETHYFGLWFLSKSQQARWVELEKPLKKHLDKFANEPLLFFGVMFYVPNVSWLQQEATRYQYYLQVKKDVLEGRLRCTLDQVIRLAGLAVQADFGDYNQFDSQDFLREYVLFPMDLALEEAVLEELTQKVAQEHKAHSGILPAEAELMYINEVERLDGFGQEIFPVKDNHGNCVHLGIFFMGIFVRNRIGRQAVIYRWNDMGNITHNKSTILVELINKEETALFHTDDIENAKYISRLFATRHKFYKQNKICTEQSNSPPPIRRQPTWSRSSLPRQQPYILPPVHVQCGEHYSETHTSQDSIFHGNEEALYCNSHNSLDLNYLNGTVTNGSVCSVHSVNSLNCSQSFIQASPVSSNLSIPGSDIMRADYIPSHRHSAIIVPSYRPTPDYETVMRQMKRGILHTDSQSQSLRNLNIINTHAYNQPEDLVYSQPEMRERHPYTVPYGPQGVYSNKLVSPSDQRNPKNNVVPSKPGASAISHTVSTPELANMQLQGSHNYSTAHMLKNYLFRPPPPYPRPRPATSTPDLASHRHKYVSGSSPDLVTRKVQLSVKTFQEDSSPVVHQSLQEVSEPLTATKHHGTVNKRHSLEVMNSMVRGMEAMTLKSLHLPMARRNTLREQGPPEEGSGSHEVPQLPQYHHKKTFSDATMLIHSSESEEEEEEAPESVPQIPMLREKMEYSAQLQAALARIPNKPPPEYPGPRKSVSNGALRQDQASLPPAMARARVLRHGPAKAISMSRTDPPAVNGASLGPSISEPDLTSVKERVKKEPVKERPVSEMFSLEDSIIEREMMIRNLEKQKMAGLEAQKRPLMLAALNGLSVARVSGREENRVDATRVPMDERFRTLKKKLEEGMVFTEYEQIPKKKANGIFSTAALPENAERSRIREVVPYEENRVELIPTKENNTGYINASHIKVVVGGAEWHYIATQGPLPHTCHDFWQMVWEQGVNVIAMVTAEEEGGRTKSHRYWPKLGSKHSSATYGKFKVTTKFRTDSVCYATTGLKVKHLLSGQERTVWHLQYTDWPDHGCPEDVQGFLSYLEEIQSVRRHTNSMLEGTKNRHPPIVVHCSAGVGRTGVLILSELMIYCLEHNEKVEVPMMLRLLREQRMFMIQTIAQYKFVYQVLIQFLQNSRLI
# human Protein Tyrosine Phosphatase Non-receptor Type 9 (PTPN9), PTPN9 (gene 5780), sequence (P43378 whole entry, looked up): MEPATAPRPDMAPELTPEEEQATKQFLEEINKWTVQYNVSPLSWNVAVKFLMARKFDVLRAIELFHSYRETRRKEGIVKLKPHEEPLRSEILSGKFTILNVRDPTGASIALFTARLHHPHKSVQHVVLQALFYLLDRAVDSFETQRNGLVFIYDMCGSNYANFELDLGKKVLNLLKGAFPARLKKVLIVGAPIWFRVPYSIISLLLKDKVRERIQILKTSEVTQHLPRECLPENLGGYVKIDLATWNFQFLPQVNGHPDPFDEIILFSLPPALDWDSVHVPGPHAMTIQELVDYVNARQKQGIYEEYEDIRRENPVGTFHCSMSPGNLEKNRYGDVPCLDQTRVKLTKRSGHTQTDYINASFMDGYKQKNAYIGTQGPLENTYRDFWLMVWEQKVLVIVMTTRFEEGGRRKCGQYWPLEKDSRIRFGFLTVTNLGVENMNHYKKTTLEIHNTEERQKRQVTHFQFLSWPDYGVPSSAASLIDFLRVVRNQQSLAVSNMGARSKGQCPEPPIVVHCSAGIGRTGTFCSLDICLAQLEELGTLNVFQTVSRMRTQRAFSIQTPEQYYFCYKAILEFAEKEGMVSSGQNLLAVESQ
smiles,measurement,setting,value
COc1nc(C)nc(NC(=O)NS(=O)(=O)c2ccccc2Cl)n1,outcome,[1],inactive
same,outcome,[2],inactive
same,outcome,[3],inactive
same,outcome,[4],inactive
N#Cc1cc(Br)c(O)c(Br)c1,outcome,[2],inactive
same,outcome,[3],inactive
same,outcome,[5],inactive
O=C(O)COc1nc(Cl)c(Cl)cc1Cl,outcome,[1],inactive
Cc1ccc(-c2c(Cl)nc(C#N)n2S(=O)(=O)N(C)C)cc1,outcome,[6],inactive
CCOP(=S)(OCC)SCn1c(=O)oc2cc(Cl)ccc21,outcome,[7],inactive
CCCCOC(=O)c1ccccc1C(=O)OCCCC,outcome,[7],inactive
same,outcome,[8],inactive
CCCN(CCC)c1c([N+](=O)[O-])cc(S(N)(=O)=O)cc1[N+](=O)[O-],outcome,[9],inactive
same,outcome,[7],inactive
same,outcome,[4],inactive
CNC(=S)S,outcome,[10],inactive
same,outcome,[7],inactive
same,outcome,[1],inactive
same,AC50,[3],13.5 µM (active)
same,outcome,[8],inactive
same,outcome,[4],inactive
same,AC50,[6],15.5 µM (active)
CO/C=C(/C(=O)OC)c1ccccc1Oc1cc(Oc2ccccc2C#N)ncn1,AC50,[9],0.113 µM (active)
COc1nc(NC(C)C)nc(NC(C)C)n1,outcome,[4],inactive
CC(C)(C)c1ccc(CSc2cnn(C(C)(C)C)c(=O)c2Cl)cc1,AC50,[3],17 µM (active)
CCCCNC(=O)OCC#CI,outcome,[7],inactive
same,outcome,[2],inactive
C=CCC1=C(C)C(OC(=O)C2C(C=C(C)C)C2(C)C)CC1=O (configuration not stated),outcome,[3],inactive
same,outcome,[8],inactive
CCc1nn(C)c(C(=O)NCc2ccc(C(C)(C)C)cc2)c1Cl,outcome,[2],inactive
same,AC50,[3],16.4 µM (active)
CON(C)C(=O)Nc1ccc(Cl)c(Cl)c1,outcome,[5],inactive
CC1COC(Cn2cncn2)(c2ccc(Oc3ccc(Cl)cc3)cc2Cl)O1 (configuration not stated),outcome,[5],inactive
CN(C)C(=S)SSC(=S)N(C)C,outcome,[6],inactive
CCNc1nc(Cl)nc(NC(C)C)n1,outcome,[4],inactive
Cc1c(F)c(F)c(COC(=O)C2C(/C=C(\Cl)C(F)(F)F)C2(C)C)c(F)c1F (configuration not stated),outcome,[2],inactive
same,outcome,[3],inactive
